Assay results: publication PMC5540273 (PLoS ONE, 2017)

Key:
Details in all cases: concentration: 1 μM,replicates: in singlicate; n = 1
MAPKAPK5 = system: MAPKAPK5
MARK1 = system: MARK1
MARK2 = system: MARK2
MARK3 = system: MARK3
MARK4 = system: MARK4
MAST1 = system: MAST1
MEK1 = system: T1, MEK1
T1 construct: gene MAP2K1

MEK2 = system: T2, MEK2
T2 construct: gene MAP2K2

MEK3 = system: T3, MEK3
T3 construct: gene MAP2K3

MEK4 = system: T4, MEK4
T4 construct: gene MAP2K4
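Further: KINOMEscan kinase panel screen.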

SMILES	%Inh (MAPKAPK5) [%]	%Inh (MARK1) [%]	%Inh (MARK2) [%]	%Inh (MARK3) [%]	%Inh (MARK4) [%]	%Inh (MAST1) [%]	%Inh (MEK1) [%]	%Inh (MEK2) [%]	%Inh (MEK3) [%]	%Inh (MEK4) [%]
COc1ccc(Nc2nccc(N3CCC(NC(=O)c4cccc(C#N)c4)C3)n2)cc1 (stereo not shown) [GSK1379730]	0	1	0	0	9	0	0	0	0	8
O=C(Nc1cccc(Oc2ccc3nccn3n2)c1)Nc1cccc(C(F)(F)F)c1	0	14	12	0	24	0	0	7	29	0
C[C@@H]1CNc2c(sc3ccc4nc(-c5ccc(O)cc5)ccc4c23)C(=O)N1	99.9	26	7	17	17	48	1	23	51	0
CCNCC(Cc1ccccc1)NC(=O)c1cc(Br)c(-c2ccnc3[nH]ccc23)s1.Cl.Cl (stereo not shown) [GSK1383280]	0	12	72	69	0	0	0	0	89	57
CCn1c(-c2nonc2N)nc2cncc(CNC3CCNCC3)c21.Cl [SB-747651]	0	0	0	2	0	21	0	1	16	40
Cc1ccc(Nc2ccnc(Nc3ccc4c(c3)CS(=O)(=O)C4)n2)cc1O.Cl [GW579362]	0	0	17	0	5	0	84	62	92	90.9
C[C@@H]1CCN(C(=O)N2CCCC2)C[C@@H]1N(C)c1ncnc2[nH]ccc12	8	0	50	46	5	0	18	0	29	13
CC(=O)Nc1ccc(-c2cc3ncnc(SCC(=O)O)c3s2)cc1	0	0	17	0	2	0	0	0	6	18
CNC(=O)c1ccccc1Nc1nc(Nc2cccc(CS(C)(=O)=O)c2)ncc1C.O=CO [GSK1520489]	0	71	87	72	92.3	5	94.5	91.1	69	56
CCCC(=O)Nc1n[nH]c2ncccc12 [SB-601436]	5	0	0	0	0	0	0	13	21	14
COC(=O)c1cccc(NC(=O)NC2CCN(c3ccnc(Nc4cc(OC)c(OC)c(OC)c4)n3)C2)c1 (stereo not shown) [GSK1379767]	0	0	0	0	7	15	0	17	0	26
CS(=O)(=O)Nc1ccc(-c2ccnc3[nH]ccc23)cc1 [GSK993273]	0	0	0	0	6	0	60	71	43	67
OCCn1cc(-c2cnc3nnn(Cc4ccc5ncccc5c4)c3n2)cn1	0	0	0	0	0	0	0	0	0	0
O=c1[nH]cc(-c2ccc(O)cc2)c2sc(-c3ccncc3)cc12 [GSK1033723]	0	0	0	0	1	0	0	0	0	0
CN1CCN(CCNc2nc3cc(Oc4ccc(NC(=O)Nc5cc(C(F)(F)F)ccc5F)cc4)ccc3[nH]2)CC1.Cl.Cl [GW768504]	0	19	0	12	32	7	0	31	0	0
Cc1ccc2c(-c3ccnc(Nc4ccc(C(F)(F)F)cc4)n3)cnn2n1 [GW819776]	0	17	0	0	32	41	32	40	90.7	63
CC(C(=O)NC1CCN(c2ccnc(Nc3ccc(F)cc3)n2)C1)c1ccc(Cl)cc1 (stereo not shown) [GSK1379713]	18	0	0	0	1	11	0	0	0	10
C[C@@H](Oc1cc(-n2cnc3ccc(-c4ccncc4)cc32)sc1C(N)=O)c1ccccc1Cl [GSK483724]	0	8	0	0	20	0	49	0	34	37
CN(c1cccc(CNc2nc(Nc3ccc4c(c3)CC(=O)N4)ncc2C(F)(F)F)c1)S(C)(=O)=O	0	47	39	66	56	0	0	43	62	35

SMILES	%Inh (MAPKAPK5) [%]	%Inh (MARK1) [%]	%Inh (MARK2) [%]	%Inh (MARK3) [%]	%Inh (MARK4) [%]	%Inh (MAST1) [%]	%Inh (MEK1) [%]	%Inh (MEK2) [%]	%Inh (MEK3) [%]	%Inh (MEK4) [%]
Cn1ccc2ncnc(Oc3ccc(NC(=O)Nc4cccc(C(F)(F)F)c4)c(Cl)c3)c21	0	0	6	0	0	0	0	25	0	6
Nc1nccc(-c2ccc3c(N)n[nH]c3c2)n1 [GSK1034945]	0	0	0	0	7	0	0	0	0	8
CCn1c(-c2nonc2N)nc2cncc(Br)c21 [SB-738004]	0	0	21	0	6	53	22	29	49	0
CCOC(=O)N1CCC(n2cnc(-c3ccc(F)cc3)c2-c2ccnc(N)n2)CC1 [SB-219952]	13	15	17	0	28	2	3	27	45	18
Cl.Cl.NC[C@H](CC1CCCCC1)NC(=O)c1ccc(-c2ccnc3[nH]ccc23)s1 [GSK1581428]	0	26	58	74	24	0	0	17	93.8	54
Cn1ccc2ncnc(Oc3ccc(NC(=O)Nc4cc(C(C)(C)C)on4)c(Cl)c3)c21	50	4	0	0	14	0	23	41	15	9
CC(C)S(=O)(=O)N1CCN(Cc2ccc3c(c2)nc(NC(=O)c2ccsc2)n3C[C@H](O)c2ccccc2)CC1 [GW635815]	0	6	34	43	18	0	0	0	0	9
CC(=O)c1c(-c2ccncc2)[nH]c(-c2ccncc2)c1C [GW493036]	0	0	0	10	0	36	0	0	0	40
O=C(Nc1ccccc1)c1cccc(Oc2ccc3nccn3n2)c1	4	0	6	0	10	0	0	6	13	0
CN1CCN(CCCNc2nccc(-c3c(-c4ccc(F)cc4)nn4cc(C(N)=O)ccc34)n2)CC1 [GW622475]	0	9	15	0	21	0	0	18	0	12
COC(=O)Nc1nc2cc(Oc3ccc(NC(=O)Nc4cc(C(F)(F)F)ccc4Cl)cc3)ccc2[nH]1.Cl [GW697465]	0	0	0	0	0	14	25	0	0	4
Cn1ccc2ncnc(Oc3ccc(NC(=O)Nc4cccc(C(F)(F)F)c4)c(F)c3)c21	0	13	9	8	0	0	0	29	3	0
O=C(NCC1CC1)c1ccc(-c2cc(C(=O)NC3CC3)ccc2F)cc1 [GW810445]	0	0	0	0	2	36	2	13	0	0
Cl.c1ccc(Oc2ccc(Nc3ccnc4cc(-c5ccc(CN6CCNCC6)o5)ccc34)cc2)nc1 [GW567142]	0	0	0	39	0	0	87	90.9	0	19
Cn1cc(-c2cccc3c(N)c(C(N)=O)nnc23)cn1	0	0	27	0	18	17	5	21	60	19
O=C(Nc1n[nH]c2cc(-c3ccco3)ccc12)C1CC1 [SB-737447]	12	12	39	42	0	30	0	0	30	18
Cc1ccn2nc(-c3ccc(F)cc3)c(-c3ccncc3)c2c1.Cl [GW457859]	0	0	0	0	0	64	0	48	0	0
COc1cc(Nc2nccc(N3CCC(NC(=O)c4cccc(C#N)c4)C3)n2)cc(OC)c1OC (stereo not shown) [GSK1379751]	0	100	0	0	100	0	0	0	0	19
